Read-out in test [1]: TIMP1, TIMP1 (gene 7076)
As to the kind of experiment: LTEA_HepaRG_TIMP1: Life Technologies and Expression Analysis (LTEA) Assay for TIMP1 using HepaRG (AID 2283534; active = hit-call score of the fitted dose curve at least 0.9, where 1 is the maximum; inactive = score below 0.9). The conditions noted are these: mRNA level, 48 h; actives raise or lower the signal. Summed up: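 Bidirectional change in TIMP1 transcript versus 0.5% DMSO, measured by TaqMan qRT-PCR with three housekeeping genes for normalization. HepaRG human liver cells dosed 48 h in duplicate, top concentration 100 uM with half-log dilutions.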

Read-out in test [2]: Tumor necrosis factor receptor 1 (TNFRSF1A), TNFRSF1A (gene 7132)
Nature of the test: LTEA_HepaRG_TNFRSF1A: Life Technologies and Expression Analysis (LTEA) Assay for Tumor necrosis factor receptor 1 (TNFRSF1A) using HepaRG (AID 2283535; active = hit-call score of the fitted dose curve at least 0.9, where 1 is the maximum; inactive = score below 0.9). The conditions noted are these: mRNA level, 48 h; actives raise or lower the signal. The method in brief: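 mRNA measured by qRT-PCR (TaqMan, Fluidigm arrays) against ACTB/GAPDH/POLR2A housekeepers after 48 h chemical exposure of HepaRG cells. Top concentration 100 uM, half-log 8-point series, duplicates; vehicle 0.5% DMSO, both fit directions.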

Read-out in test [3]: Thyroid Hormone Responsive (THRSP), THRSP (gene 7069)
As to the kind of experiment: LTEA_HepaRG_THRSP: Life Technologies and Expression Analysis (LTEA) Assay for Thyroid Hormone Responsive (THRSP) using HepaRG (AID 2283536; active = hit-call score of the fitted dose curve at least 0.9, where 1 is the maximum; inactive = score below 0.9). The note with it: mRNA level, 48 h; actives raise or lower the signal. Summed up:
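Differentiated human HepaRG cells were exposed in duplicate for 48 h in serum-free induction medium to eight concentrations (top 100 uM, half-log steps, 0.5% DMSO). Expression was quantified by TaqMan qRT-PCR, normalized to ACTB, GAPDH and POLR2A, with bidirectional fitting against DMSO.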

Read-out in test [4]: Cellular tumor antigen p53 (Homo sapiens) (UniProt P04637)
Nature of the test: LTEA_HepaRG_TP53: Life Technologies and Expression Analysis (LTEA) Assay for Tumor Protein P53 (TP53) using HepaRG (AID 2283537; active = hit-call score of the fitted dose curve at least 0.9, where 1 is the maximum; inactive = score below 0.9). The note with it: mRNA level, 48 h; actives raise or lower the signal. Summed up: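 Differentiated HepaRG cells in serum-free induction medium exposed 48 h in duplicate to 8 half-log concentrations, top 100 uM, 0.5% DMSO. TP53 mRNA by TaqMan qRT-PCR (Fluidigm), normalized to ACTB, GAPDH, POLR2A; fitted bidirectionally versus DMSO.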

Read-out in test [5]: UDP glucuronosyltransferase (UGT1A1), UGT1A1 (gene 54658)
Nature of the test: LTEA_HepaRG_UGT1A1: Life Technologies and Expression Analysis (LTEA) Assay for UDP glucuronosyltransferase (UGT1A1) using HepaRG (AID 2283538; active = hit-call score of the fitted dose curve at least 0.9, where 1 is the maximum; inactive = score below 0.9). The conditions noted are these: mRNA level, 48 h; actives raise or lower the signal. Summed up: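 Differentiated human HepaRG cells in serum-free induction medium were exposed in duplicate for 48 h to eight half-log concentrations up to 100 uM in 0.5% DMSO. UGT1A1 mRNA was quantified by TaqMan qRT-PCR, normalized to ACTB, GAPDH and POLR2A, and fitted bidirectionally against DMSO.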

Read-out in test [6]: UDP glucuronosyltransferase (UGT1A6), UGT1A6 (gene 54578)
As to the kind of experiment: LTEA_HepaRG_UGT1A6: Life Technologies and Expression Analysis (LTEA) Assay for UDP glucuronosyltransferase (UGT1A6) using HepaRG (AID 2283539; active = hit-call score of the fitted dose curve at least 0.9, where 1 is the maximum; inactive = score below 0.9). The note with it: mRNA level, 48 h; actives raise or lower the signal. The method in brief: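 Expression was quantified by TaqMan qRT-PCR on Fluidigm arrays with ACTB/GAPDH/POLR2A normalization and bidirectional fitting against 0.5% DMSO. HepaRG cells (~100,000/well) were treated in duplicate for 48 h at eight half-log concentrations up to 100 uM in serum-free induction medium.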

Read-out in test [7]: X-box binding protein 1 (XBP1), XBP1 (gene 7494)
Nature of the test: LTEA_HepaRG_XBP1: Life Technologies and Expression Analysis (LTEA) Assay for X-box binding protein 1 (XBP1) using HepaRG (AID 2283540; active = hit-call score of the fitted dose curve at least 0.9, where 1 is the maximum; inactive = score below 0.9). The note with it: mRNA level, 48 h; actives raise or lower the signal. Summed up:
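XBP1 transcript by qRT-PCR (housekeeping-normalized: ACTB, GAPDH, POLR2A) after 48 h chemical treatment of HepaRG cells, 8-point half-log series topping at 100 uM, vehicle 0.5% DMSO. Gain and loss of signal fitted relative to DMSO.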

Test [8] can be described thus: LTEA_HepaRG_LDH_cytotoxicity: Cytotoxicity Assessment in the Life Technologies and Expression Analysis (LTEA) Assay (AID 2283563).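 For AC50: LDH activity released into spent culture medium as a marker of cell death.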 The method in brief:
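LDH release into culture medium read after 48 h chemical treatment of HepaRG cells. Duplicate wells, eight-point half-log series topping at 100 uM, 0.5% DMSO vehicle and baseline.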

Test [9] addresses Cellular tumor antigen p53 (Homo sapiens) (UniProt P04637). As to the kind of experiment: TOX21_p53_BLA_p3_ratio: Tox21 HCT-116 p53 Agonism Beta-lactamase Assay, Ratio, Phase 3 (AID 2283596). Summed up:
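HCT116 p53-bla cells (4000/well) given compound in DMSO (217-fold dilution) after 5 h, incubated 16 h at 37C. CCF4-AM substrate 2 h at room temperature; 460/530 nm emission ratio, gain fitted against DMSO.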

Test [10] is described as follows: TOX21_p53_BLA_p4_viability: Viability Assessment in the Tox21 HCT-116 p53 Agonism Beta-lactamase Assay, Phase 4 (AID 2283597).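 Note: hits lower the luminescence signal meaning cytotoxicity.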 The method in brief: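 Following a 16 h exposure at 37C, the treated HCT116 wells were first read for the FRET ratio. They were then lysed with CellTiter-Glo, and ATP luminescence was recorded after 30 min at room temperature.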
Test [11] can be described thus: TOX21_p53_BLA_p5_viability: Viability Assessment in the Tox21 HCT-116 p53 Agonism Beta-lactamase Assay, Phase 5 (AID 2283600). Summed up: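 After the 460/530 nm beta-lactamase measurement, the wells received an ATP-detection luciferase reagent; signal was read 30 min later at RT. Compound treatment lasted 16 h on cells pre-incubated 5 h post-seeding.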
Test [12] is described as follows: Tanguay_ZF_120hpf_MORT_legacy: (Legacy) Oregon State University Tanguay Lab 120 Hour Post-fertilization zebrafish Assay for Mortality (AID 2283633).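 For AC50: fitted as increase in binary mortality versus DMSO negative control.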 The method in brief: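 Static waterborne exposure from 6 to 120 hpf at 28C of single dechorionated wild-type (5D) embryos per well, 0.64% DMSO final. Death recorded present/absent by brightfield at 24 and 120 hpf.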

Test [13] in a line: Tanguay_ZF_120hpf_YSE_legacy: (Legacy) Oregon State University Tanguay Lab 120 Hour Post-fertilization zebrafish Assay for Yolk Sac Edema (AID 2283634).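 For AC50: actives raise the incidence of yolk sac edema above the DMSO baseline.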 Summed up:
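Presence or absence of yolk sac edema was recorded at 120 hpf in surviving larvae. These were wild-type Tropical 5D embryos, chorion removed at 4 hpf, held in static exposure at 28C from 6 hpf with 0.64% DMSO vehicle.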

Test [14] is described as follows: Tanguay_ZF_120hpf_AXIS_legacy: (Legacy) Oregon State University Tanguay Lab 120 Hour Post-fertilization zebrafish Assay for Body Axis Malformation (AID 2283635).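 For AC50: potency for an increased fraction of larvae scored with body axis malformation.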 Summed up:
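Binary scoring of axis defects at 120 hpf under brightfield, fitted positive versus DMSO. Tropical 5D embryos, chorion removed by pronase at 4 hpf, were singly exposed in sealed, dark plates at 28C from 6 hpf; DMSO 0.64% final.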

The nature of test [15]: TOX21_p53_BLA_p2_viability: Viability Assessment in the Tox21 HCT-116 p53 Agonism Beta-lactamase Assay, Phase 2 (AID 2283591).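 Note: compound exposure lasted 16 h at 37 °C; actives lower the ATP signal meaning cytotoxicity.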 The method in brief:
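HCT-116 p53-bla cells (4000/well) rested 5 h at 37C, then received compounds in DMSO (217-fold dilution) for 16 h at 37C, 5% CO2. After the CCF4 read, CellTiter-Glo was added; ATP luminescence was read after 30 min at room temperature.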

The nature of test [16]: TOX21_p53_BLA_p3_viability: Viability Assessment in the Tox21 HCT-116 p53 Agonism Beta-lactamase Assay, Phase 3 (AID 2283593).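 Note: cells exposed to compound for 16 h before reading.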 Summed up: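 HCT-116 cells (4000/well) rested 5 h at 37C, then got DMSO compounds by pin tool (217-fold dilution) for 16 h at 37C, 5% CO2. After the bla read, CellTiter-Glo was added and luminescence read at 30 min, room temperature.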
Test [17] has as its target Cellular tumor antigen p53 (Homo sapiens) (UniProt P04637). As to the kind of experiment: TOX21_p53_BLA_p5_ratio: Tox21 HCT-116 p53 Agonism Beta-lactamase Assay, Ratio, Phase 5 (AID 2283599). Summed up:
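HCT-116 cells carrying a p53-inducible beta-lactamase reporter were seeded at 4000 cells/well and dosed after 5 h with compound in DMSO (217-fold dilution). After 16 h at 37C, CCF4-AM substrate was added for 2 h, and the 460/530 nm emission ratio was scored as gain-of-signal versus DMSO.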

For test [18] the target is unchanged. Nature of the test: TOX21_p53_BLA_p4_ratio: Tox21 HCT-116 p53 Agonism Beta-lactamase Assay, Ratio, Phase 4 (AID 2283601). The method in brief:
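HCT116 cells carrying an inducible beta-lactamase reporter were plated at 4000 cells/well, rested 5 h, then exposed to compounds in DMSO (217-fold dilution) for 16 h at 37C. CCF4-AM substrate was loaded 2 h at room temperature; 460/530 nm emission ratio scored gain-of-signal versus DMSO.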

The nature of test [19]: ATG_XTT_Cytotoxicity: Cytotoxicity Assessment in the Attagene TRANS-FACTORIAL HepG2 Assay (AID 2283584). Summed up: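 Viability endpoint from XTT after 24 h chemical exposure of reporter-transfected human HepG2 liver cells; signal loss fitted relative to DMSO negative control.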
For test [20], the target named is Cellular tumor antigen p53 (Homo sapiens) (UniProt P04637). Nature of the test: TOX21_p53_BLA_p2_ratio: Tox21 HCT-116 p53 Agonism Beta-lactamase Assay, Ratio, Phase 2 (AID 2283592). Summed up: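 Gain-of-signal p53 agonism was scored from the beta-lactamase FRET ratio (460/530 nm, 405 nm excitation) in HCT116 cells treated 16 h at 37C, 5% CO2, with DMSO serving as negative control and baseline.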

Inconclusive results are not listed. Activity calls are given as the source filed them. Rule for the calls, unless noted: active = hit-call score of the fitted dose curve at least 0.9, where 1 is the maximum; inconclusive = response in the unintended direction; inactive = score below 0.9.

Cellular tumor antigen p53 (Homo sapiens), sequence (P04637 whole entry, looked up): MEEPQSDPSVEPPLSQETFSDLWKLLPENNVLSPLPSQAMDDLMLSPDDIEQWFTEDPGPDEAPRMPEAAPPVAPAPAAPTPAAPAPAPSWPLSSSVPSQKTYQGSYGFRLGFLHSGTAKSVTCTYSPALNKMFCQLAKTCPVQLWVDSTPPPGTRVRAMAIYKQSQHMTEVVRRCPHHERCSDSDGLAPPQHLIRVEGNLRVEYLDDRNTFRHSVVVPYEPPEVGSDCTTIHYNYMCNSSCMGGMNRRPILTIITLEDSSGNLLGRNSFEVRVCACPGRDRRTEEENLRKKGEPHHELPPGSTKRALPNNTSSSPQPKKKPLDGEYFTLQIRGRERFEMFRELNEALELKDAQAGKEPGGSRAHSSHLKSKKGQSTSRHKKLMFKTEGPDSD

Regarding `COC(=O)c1ccccc1C(=O)O`, the call in test [1], in test [2], in [3], in [4], in test [5] and in [6] was inactive. Besides, the result in test [7], in [8], in [9], in test [10], in [11] and in test [12] was inactive. Besides, the compound was classed as inactive in test [13] and in test [14].

As usually defined, the AC50 is the concentration at which the activity in the assay is half-maximal. Take `CCCOC(=O)c1ccc(C(=O)OCCC)nc1`: the result in test [1], in [2], in test [3], in test [4], in test [5] and in [6] was inactive. In addition, the outcome in [7], in [8], in test [15], in [16], in test [9] and in [10] was inactive. For the same compound, the outcome in test [17] and in test [18] was inactive. Moreover, the AC50 is 5380 nM (active) in test [12], 1170 nM (active) in test [13] and 968 nM (active) in test [14].

With `N#CSCSc1nc2ccccc2s1`, the call in [1], in test [2], in test [5], in test [6], in [7] and in test [19] was inactive. The outcome in [13] and in test [14] was inactive. Further, the values for the AC50 in test [3], in [8] and in test [12] were 77700 nM (active), 75000 nM (active) and 539 nM (active), respectively.

`C#C[C@]1(O)CC[C@H]2[C@@H]3CCC4=CC(=O)CC[C@@H]4[C@H]3CC[C@@]21CC`: the compound was classed as inactive in test [2], in [4], in test [6], in [7], in [8] and in test [19]. Also, the call in [15], in test [20], in test [16], in test [9], in test [10] and in test [17] was inactive. Further, the compound was classed as inactive in test [11], in test [18], in test [12] and in test [14]. Further, the AC50 was 27.5 nM (active) in test [3] and 291 nM (active) in [5].

For the origin of these results see PubChem BioAssay (EPA / NIEHS).
